# Reference: the supplement of paper PMC8728848
# This is one part of a sample in which the strongest signals are shown more often than they occur.
# Legend:
# Experiment in all cases: glycan array binding signal (z-score within array); higher = stronger binding
# Conditions in all cases: glycan notation: IUPAC condensed, linker removed; mutation: D229G
# [1] = target: Gal(b1-4)GlcNAc(b1-3)Gal(b1-4)[Fuc(a1-3)]GlcNAc(b1-3)Gal(b1-4)[Fuc(a1-3)]GlcNAc
# Method in brief: (§1)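 Negative Z-scores can be read as non-binding. The Z-score is calculated within each array and then averaged across arrays of one protein sequence at different concentrations or buffers and across linkers. Arrays, 3228 in all, were curated from the Consortium for Functional Glycomics database and kept only where the protein sequence was available.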
# [2] = target: Gal(b1-4)GlcNAc(b1-3)[Gal(b1-4)GlcNAc(b1-6)]Gal(b1-4)GlcNAc
# Method in brief: as §1
# Gal3S(b1-3)GalNAc = target: Gal3S(b1-3)GalNAc
# Method in brief: as §1
# [3] = target: Gal3S(b1-4)[Fuc(a1-3)]Glc6S
# Method in brief: as §1
# Gal3S6S(b1-4)GlcNAc = target: Gal3S6S(b1-4)GlcNAc
# Method in brief: as §1
# Gal4S6S(b1-4)GlcNAc = target: Gal4S6S(b1-4)GlcNAc
# Method in brief: as §1
# Gal6S(b1-4)GlcNAc6S = target: Gal6S(b1-4)GlcNAc6S
# Method in brief: as §1
# GalNAc(a1-3)GalNAc = target: GalNAc(a1-3)GalNAc
# Method in brief: as §1
# GalNAc(b1-4)Gal(b1-4)Glc = target: GalNAc(b1-4)Gal(b1-4)Glc
# Method in brief: as §1
# [4] = target: GalNAc(b1-4)GlcNAc(b1-2)Man(a1-3)[GalNAc(b1-4)GlcNAc(b1-2)Man(a1-6)]Man(b1-4)GlcNAc(b1-4)GlcNAc
# Method in brief: as §1
# GalNAc(b1-6)GalNAc = target: GalNAc(b1-6)GalNAc
# Method in brief: as §1
# [5] = target: GlcNAc(a1-3)Gal(b1-4)GlcNAc
# Method in brief: as §1
# [6] = target: GlcNAc(a1-4)Gal(b1-4)GlcNAc(b1-3)Gal(b1-4)GlcNAc
# Method in brief: as §1
# [7] = target: GlcNAc(a1-4)Gal(b1-4)GlcNAc(b1-3)Gal(b1-4)GlcNAc(b1-3)Gal(b1-4)GlcNAc
# Method in brief: as §1
# [8] = target: GlcNAc(b1-3)Gal(b1-4)GlcNAc(b1-3)Gal(b1-4)GlcNAc(b1-3)Gal(b1-4)GlcNAc(b1-3)Gal(b1-4)GlcNAc(b1-2)Man(a1-3)[GlcNAc(b1-3)Gal(b1-4)GlcNAc(b1-3)Gal(b1-4)GlcNAc(b1-3)Gal(b1-4)GlcNAc(b1-3)Gal(b1-4)GlcNAc(b1-2)Man(a1-6)]Man(b1-4)GlcNAc(b1-4)[Fuc(a1-6)]GlcNAc
# Method in brief: as §1
# [9] = target: GlcNAc(b1-3)Gal(b1-4)GlcNAc(b1-3)Gal(b1-4)GlcNAc(b1-3)Gal(b1-4)GlcNAc(b1-3)Gal(b1-4)GlcNAc(b1-2)[GlcNAc(b1-3)Gal(b1-4)GlcNAc(b1-3)Gal(b1-4)GlcNAc(b1-3)Gal(b1-4)GlcNAc(b1-3)Gal(b1-4)GlcNAc(b1-6)]Man(a1-6)[GlcNAc(b1-3)Gal(b1-4)GlcNAc(b1-3)Gal(b1-4)GlcNAc(b1-3)Gal(b1-4)GlcNAc(b1-3)Gal(b1-4)GlcNAc(b1-2)Man(a1-3)]Man(b1-4)GlcNAc(b1-4)[Fuc(a1-6)]GlcNAc
# Method in brief: as §1
# GlcNAc(b1-3)Man = target: GlcNAc(b1-3)Man
# Method in brief: as §1
# [10] = target: GlcNAc(b1-4)GlcNAc(b1-4)GlcNAc
# Method in brief: as §1
# [11] = target: Man(a1-3)[Man(a1-6)]Man(a1-6)[Man(a1-2)Man(a1-3)]Man(b1-4)GlcNAc(b1-4)GlcNAc
# Method in brief: as §1
# [12] = target: Man(a1-3)[Man(a1-6)]Man(b1-4)GlcNAc(b1-4)[Fuc(a1-6)]GlcNAc
# Method in brief: as §1
# [13] = target: Neu5Ac(a2-3)Gal(b1-3)GlcNAc6S
# Method in brief: as §1
# [14] = target: Neu5Ac(a2-3)Gal(b1-3)]Neu5Ac(a2-3)Gal(b1-4)]GlcNAc
# Method in brief: as §1
# [15] = target: Neu5Ac(a2-3)Gal(b1-4)GlcNAc(b1-6)[Gal(b1-3)]GalNAc
# Method in brief: as §1
# Neu5Ac(a2-6)Gal = target: Neu5Ac(a2-6)Gal
# Method in brief: as §1
# [16] = target: Neu5Ac(a2-6)Gal(b1-4)GlcNAc(b1-2)Man
# Method in brief: as §1
# [17] = target: Neu5Ac(a2-6)Gal(b1-4)GlcNAc(b1-3)Gal(b1-4)GlcNAc(b1-3)[Neu5Ac(a2-6)Gal(b1-4)GlcNAc(b1-3)Gal(b1-4)GlcNAc(b1-6)]GalNAc
# Method in brief: as §1
# [18] = target: Neu5Ac(a2-6)Gal(b1-4)GlcNAc(b1-3)Gal(b1-4)[Fuc(a1-3)]GlcNAc(b1-3)Gal(b1-4)[Fuc(a1-3)]GlcNAc
# Method in brief: as §1
# [19] = target: Neu5Ac(a2-6)GalNAc(b1-4)GlcNAc6S
# Method in brief: as §1
# [20] = target: Neu5Ac(a2-8)Neu5Ac(a2-3)Gal(b1-3)GalNAc(b1-4)[Neu5Ac(a2-3)]Gal(b1-4)Glc
# Method in brief: as §1
# [21] = target: Neu5Ac(a2-8)Neu5Ac(a2-3)[Gal(b1-3)GalNAc(b1-4)]Gal(b1-4)Glc
# Method in brief: as §1
# [22] = target: Neu5Ac(a2-8)Neu5Ac(a2-8)Neu5Ac(a2-3)[GalNAc(b1-4)]Gal(b1-4)Glc
# Method in brief: as §1
# Neu5Gc(a2-6)GalNAc = target: Neu5Gc(a2-6)GalNAc
# Method in brief: as §1
binder,measurement,setting,value
"Epa1-NP-mutant-D229G (Candida glabrata), Q6VBJ0 (protein) MILNPALFLNKCVCIYTTLILLLLTNGGYATSSNDISLASKDPTTFPLGCSPDITTPKKGLSMELYSYDFRKKGSYPCWDAAYLDPNYPRTGYKSHRLLAKVDGVTGNINFYYHATKGCTPQLGHLPASYNYPKPLTMTNFTMLLYGYFRPKVTGFHTFTISADDLLFVNFGAGNAFDCCRRDSSADHFGNYQAYAIWGSKTAKDELTVHLDAGVYYPIRLFYNNREYGGALSFTFKTESNENTVSDFSEYFFSLDDTEEGCPGLISYDSSCASVKTSKIIGIDYHTETPNENLVPITKTIYHLGIPCTGTTTTPLCGSGFYDPLANKCVTINTSSTSSVTKTTSHTTSKEVSFHSSISSQKTLIPKSIPSPYGPIKSQSIPTEMETSSEISSSEYAFSDVISTPSHSPYTKKHSSLNSSSYTSTVIHSLTSYSISQGIFSTSLSEQNITSKSSTDKFSTATSMSNNITQSSIIISQFSTNNENYTTTSMHTSSDKISTETLNNSISTTTSILFSNSSTILKNNTTIISSDKDTHYHPVNPTIVCSTNKTEIICASITQPSISNSNNHWSSSVLKFNSTTVRSTLPSSAGSNETSINVPFSSSTESNTSTSSTSTSNSKMVRSTLPSSAGSNETSISVPFSSSTESNTSTSSTSTSNSKMVRSTLPSSAGSNETSINVPFSSSTESNTSTSSTSTSNSKTVRSTPFSSAGIIMTSLSQRNNKSASSYASSNSKCYNTADSCRKVHSTPSYLLTSSYTSEGVDYDCSLVSTKLKINDTNCVNNKHTTKSCLKTSVTTTIPTLEIKTARKSSSNTIGLHSYPTSSPNKSISSAPIIGYISSFKTIKTASPSYQTSDLTTITTITSLNNPGSTAVENTHESNDKSRKTSSNDISSKHSVIKETKDAVESSNKSHQTNTLKCSSIIIASSSHNSYESLGGTTLTLTLSKVYSPQNNDTLPFLEISEVNPSRTVLPESSKMMQYLTSTEERNKTARNTIATNIVSISTFHFEGEGNAIRMGYTQLLLMLIGIIVMNIGT",glycan array binding signal (z-score),[1],-0.579
same,glycan array binding signal (z-score),[2],0.003
same,glycan array binding signal (z-score),Gal3S(b1-3)GalNAc,-0.232
same,glycan array binding signal (z-score),[3],1.6
same,glycan array binding signal (z-score),Gal3S6S(b1-4)GlcNAc,2.68
same,glycan array binding signal (z-score),Gal4S6S(b1-4)GlcNAc,1.06
same,glycan array binding signal (z-score),Gal6S(b1-4)GlcNAc6S,10.9
same,glycan array binding signal (z-score),GalNAc(a1-3)GalNAc,0.722
same,glycan array binding signal (z-score),GalNAc(b1-4)Gal(b1-4)Glc,0.754
same,glycan array binding signal (z-score),[4],1.11
same,glycan array binding signal (z-score),GalNAc(b1-6)GalNAc,0.649
same,glycan array binding signal (z-score),[5],-0.409
same,glycan array binding signal (z-score),[6],0.024
same,glycan array binding signal (z-score),[7],-0.64
same,glycan array binding signal (z-score),[8],0.489
same,glycan array binding signal (z-score),[9],0.337
same,glycan array binding signal (z-score),GlcNAc(b1-3)Man,-0.859
same,glycan array binding signal (z-score),[10],0.36
same,glycan array binding signal (z-score),[11],0.04
same,glycan array binding signal (z-score),[12],-0.736
same,glycan array binding signal (z-score),[13],-0.064
same,glycan array binding signal (z-score),[14],0.197
same,glycan array binding signal (z-score),[15],0.933
same,glycan array binding signal (z-score),Neu5Ac(a2-6)Gal,0.425
same,glycan array binding signal (z-score),[16],0.054
same,glycan array binding signal (z-score),[17],3.67
same,glycan array binding signal (z-score),[18],1.65
same,glycan array binding signal (z-score),[19],0.733
same,glycan array binding signal (z-score),[20],-0.032
same,glycan array binding signal (z-score),[21],0.215
same,glycan array binding signal (z-score),[22],-0.436
same,glycan array binding signal (z-score),Neu5Gc(a2-6)GalNAc,-0.701
